Test in all cases: NCI-60 one-dose screen, 48 h (100 = growth as untreated, 0 = no growth, -100 = all killed)
What all share (settings): 10 µM unless noted

Experiment [1] deals with RPMI-8226 leukemia.
The test system of experiment [2] is OVCAR-8 ovarian.
Experiment [3] relates to OVCAR-5 ovarian.
Experiment [4] deals with OVCAR-4 ovarian.
Experiment [5] deals with SK-OV-3 ovarian.
Experiment [6] relates to IGROV1 ovarian.
The test system of experiment [7] is OVCAR-3 ovarian.
For experiment [8], the system named is HS 578T breast.
For experiment [9], the system named is NCI/ADR-RES ovarian.
Experiment [10] deals with T-47D breast.
In experiment [11] the test system is BT-549 breast.
For experiment [12], the system named is MDA-MB-435 melanoma.
The test system of experiment [13] is SW-620 colon.
For experiment [14], the system named is MCF7 breast.
The test system of experiment [15] is HCT-116 colon.
Experiment [16] has as its system HCC-2998 colon.
The subject of experiment [17] is KM12 colon.

Compounds without any hit were thinned out: in the full panel of roughly 83,000, 20% have a hit.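 The test compound was applied at a single concentration to cells in 96-well plates for 48 hours, and percent growth was recorded.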 Unmarked numbers belong to inactive results. Activity calls are given as the source filed them. Rule for the calls: active = growth percent below 10; inactive = the rest.

Take `CCOC(=O)c1nc(Nc2ccc(C(C)=O)cc2)sc1C`: the growth in experiment [1] is 103%; in [2], 103%; in experiment [3], 99.5%; in experiment [4], 96.4%; in experiment [5] it was 107%; in experiment [6] it was 103%. The growth is 105% in [7]; 105% in experiment [8]; 101% in experiment [9]; 93% in experiment [10]; 106% in experiment [11]; 100% in [12]. The growth was 101% in experiment [13]; 92.9% in [14]; 99.8% in experiment [15]; 114% in [16]; 101% in experiment [17].
`CCOC(=O)/C(C#N)=C\Nc1ccc2ncnc(Nc3ccc(Cl)cc3Cl)c2c1`: the growth in experiment [1] is 79.5%; in experiment [2], 87%; in [3], 82.2%; in experiment [4], 95.1%; in [5] it was 97%; in experiment [6], 55%. Besides, the growth was 67.6% in experiment [7]; 75.5% in experiment [8]; 85.4% in [9]; 58.6% in experiment [10]; 89.6% in [11]; 75.7% in experiment [12]. Further, the growth in experiment [13] was 100%; in [14], 87.6%; in experiment [15] it was 92.9%; in experiment [16], 119%; in experiment [17], 79.1%.
As to `COc1cccc2nc3n(c12)C(c1c(F)cccc1F)SC3` (stereo not drawn), the growth in experiment [1] is 70.4%; in experiment [2], 103%; in [3], 80.8%; in experiment [4] it was 97.4%; in experiment [5], 101%; in [6] it was 7.38% (active). Also, the growth is 132% in experiment [7]; 92.7% in [8]; 95.7% in experiment [9]; 104% in [10]; 108% in experiment [11]; 106% in experiment [12]. For the same compound, the growth in experiment [13] is 106%; in experiment [14], 104%; in experiment [15] it was 93.8%; in experiment [16], 99.9%; in experiment [17] it was 100%.
`O=C(/C=C/c1sc(Cl)nc1Cl)c1ccc(Br)cc1`: the growth in experiment [1] is 30.9%; in experiment [2] it was 90%; in [3], 95.3%; in experiment [4] it was 108%; in experiment [5] it was 105%; in experiment [6] it was 68.5%. In addition, the growth is 40% in [7]; 93.5% in [8]; 104% in experiment [9]; 91.1% in experiment [10]; 97.3% in [11]; 98.4% in experiment [12]. Further, the growth in [13] was 47.7%; in experiment [14], 27.9%; in experiment [15], 57.4%; in [16], 52.1%; in experiment [17] it was 77.2%.
`CC(=O)Oc1ccccc1C(=O)N=C1[Se]CCCN1C(=O)c1ccccc1OC(C)=O`: the growth in [1] is 80.8%; in [2], 47%; in experiment [3] it was 90.8%; in experiment [4], 78.8%; in experiment [5], 141%; in [6], 11.7%. Further, the growth was 7.64% (active) in [7]; 24.9% in experiment [8]; 29% in experiment [9]; 85.2% in [10]; -97.2% (active) in experiment [11]; -18.9% (active) in experiment [12]. The growth is 88.4% in experiment [13]; 15.7% in experiment [14]; -8.29% (active) in [15]; 104% in experiment [16]; 30.5% in experiment [17].
As to `O=C(Cc1ccc(F)c(Cl)c1)Nc1cc(C2(C(F)(F)F)CC2)nn1CC1CCCCC1`, the growth is 4.24% (active) in [1]; 8.52% (active) in experiment [2]; 0.818% (active) in experiment [3]; 13.5% in experiment [4]; -19.9% (active) in [5]; 24.5% in experiment [6]. Also, the growth in experiment [7] is 6.25% (active); in experiment [8] it was -0.843% (active); in experiment [9] it was 4.86% (active); in [10], -0.285% (active); in experiment [11], 5.11% (active); in experiment [12] it was 3.02% (active). In addition, the growth is 12.6% in experiment [13]; -0.278% (active) in experiment [14]; 5.8% (active) in [15]; 14.9% in experiment [16]; 0.921% (active) in [17].
For `O=C(CCc1nnc(-c2c(Cl)cccc2Cl)o1)c1nc2ccccc2[nH]1`, the growth in experiment [1] was 30.9%; in experiment [2], 57.2%; in experiment [3] it was 81.2%; in experiment [4] it was 58.8%; in experiment [5], 64.8%; in experiment [6], 57.6%. Besides, the growth is 66.4% in [7]; 82.3% in experiment [8]; 63.3% in [9]; 52% in [10]; 56.3% in [11]; -0.531% (active) in experiment [12]. Moreover, the growth in [13] is 35.8%; in experiment [14] it was 44.7%; in experiment [15], 22.1%; in [16], 65.9%; in experiment [17] it was 28.7%.
Turning to `C#Cc1cccc(NC(=O)Nc2ccccc2NC(=O)CCl)c1`, the growth in experiment [1] is 10.7% [8.25 µM]; in experiment [2], -13.6% [8.25 µM] (active); in experiment [3], -26% [8.25 µM] (active); in experiment [4], -33.4% [8.25 µM] (active); in [5] it was 85.3% [8.25 µM]; in experiment [6], -54.4% [8.25 µM] (active). Moreover, the growth was -74.8% [8.25 µM] (active) in [7]; -1.15% [8.25 µM] (active) in experiment [8]; -2.56% [8.25 µM] (active) in [9]; 1.49% [8.25 µM] (active) in [10]; -27% [8.25 µM] (active) in experiment [11]; -68.7% [8.25 µM] (active) in [12]. Moreover, the growth was -5.75% [8.25 µM] (active) in experiment [13]; 0.96% [8.25 µM] (active) in experiment [14]; 0.401% [8.25 µM] (active) in experiment [15]; -29.4% [8.25 µM] (active) in experiment [16]; -37.6% [8.25 µM] (active) in experiment [17].
For the compound `CC(=O)N1CCN(c2ccc(OCC3CO[C@](Cn4ccnc4)(c4ccc(Cl)cc4Cl)O3)cc2)CC1` (stereo partly drawn), the growth in experiment [1] was 43.8%; in [2], 83.9%; in experiment [3], 91.3%; in experiment [4], 67.6%; in experiment [5] it was 95.5%; in experiment [6] it was 80.2%. Besides, the growth was 99% in experiment [7]; 102% in [8]; 84.4% in experiment [9]; 51.1% in experiment [10]; 54.7% in [11]; 94% in experiment [12]. Also, the growth is 104% in experiment [13]; 86.4% in experiment [14]; 68.4% in experiment [15]; 85.5% in experiment [16]; 87% in experiment [17].

For the origin of these results see PubChem BioAssay (NCI).
